# Screening results deposited in PubChem by Center for Chemical Genomics, University of Michigan.
# Shown is part of a subset that was picked to be rich in hits.
# Dicer inh: human Dicer pre-microRNA cleavage inhibition. Q9UPY3. cat-ELCCA pre-miR-21 Dicer processing, chemiluminescence; hits give high values. z-score at 25 µM. actives 6% (n = 47,000); in the data active = z-score above about 3, passing the limit was not always enough;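 note: higher signal means more uncleaved substrate so more Dicer inhibition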
# Hits are given with their value; n = inactive.
SMILES,Dicer inh
Clc1ccc(-n2nnnc2/C=C/N2CCN(c3cccc(Cl)c3)CC2)cc1,n
Cc1cc2c(cc1C)NC(c1coc3ccccc3c1=O)C1=C(CC(C)(C)CC1=O)N2 (stereo unspecified),n
O=C(O)c1ccc(Nc2ncnc3ccc(Br)cc23)cc1,4.93
CN1CNc2c(c(=O)n(C)c(=O)n2C)C1,n
N#CC1=C2N=C(N)c3ccccc3N2C2=C(C(=O)CC(c3ccccc3)C2)C1c1ccc2c(c1)OCO2 (stereo unspecified),3.4
COC(=O)C1=NN(c2ccc(C)cc2)C2C(=O)N(c3ccc(Br)cc3)C(=O)C12 (stereo unspecified),n
Clc1ccc(N=C2c3ccccc3CN2c2ccc(Cl)cc2)cc1,n
CCCN1C(=O)C(=O)c2ccccc21,n
COc1ccc([N+](=O)[O-])cc1-c1ccn(S(=O)(=O)c2ccc(Cl)cc2)n1,n
CC(=O)/C(N=Nc1cc(F)c(Br)cc1F)=C(\C)O,n
O=C(NCc1cccs1)c1cc2n(n1)C(C(F)(F)F)CC(c1ccc(F)cc1)N2 (stereo unspecified),n
FC(F)(F)c1cc(N2CCCCCCC2)c2c(Cl)cc(Cl)cc2n1,n
O=C1CCC(=O)N1CNc1ccccn1,3.4
COc1ccc(/C(O)=C2\C(=O)C(=O)N(Cc3cccnc3)C2c2ccc(C)cc2)cc1 (stereo unspecified),n
O=C1/C(=C\c2ccccc2)SC(=S)N1c1cccc(Br)c1,4
CCCCC(C(=O)O)N1C(=O)C2C3c4ccccc4C(c4ccccc43)C2C1=O (stereo unspecified),3.5
Cc1ccc2oc(-c3ccco3)c(O)c(=O)c2c1,n
CSc1nnc(-c2ccc(Br)cc2)o1,n
Cc1ccc2ccc(C(Nc3ccccn3)c3cccc(Br)c3)c(O)c2n1 (stereo unspecified),n
Cc1ccc(-c2n[nH]c(=S)c3ccccc23)cc1S(=O)(=O)N1CCN(C)CC1,n
CCOC(=O)N1CCCN=C1SC,n
COc1cccc(CC(=O)NNC(=O)NC(=O)c2ccccc2Cl)c1,n
CN(C)/C=N/c1nnc(SCc2c(F)cccc2Cl)s1,n
O=C(Nc1ccc(F)cc1F)c1sc2ccccc2c1Cl,n
CCOC(=O)N/N=C(\C)c1ccc(F)cc1F,n
SMILES,Dicer inh
CN1C(=O)c2cccc3c(S(=O)(=O)NCCCCCC(=O)O)ccc1c23,n
CCN(CC)c1ccc(NS(=O)(=O)c2ccccc2)cc1,4.78
COc1cc(-c2ccc(/C=C/c3[nH]c(=O)[nH]c(=O)c3[N+](=O)[O-])o2)c(OC)cc1Cl,n
COc1ccc(OCC(O)Cn2c(NC3CCCCC3)nc3c2c(=O)n(C)c(=O)n3C)cc1 (stereo unspecified),3.32
O=C(CSc1nc2ccccc2nc1N1CCCCC1)NC1CCCCC1,n
CCOC(=O)CSCc1c(C)c(C)c(C)c(C)c1C,n
COc1ccc(C2=Nn3c(COc4cc(C)ccc4Cl)nnc3SC2)cc1,n
Cc1cccc(NC(c2cccc(O)c2)c2ccc3ccc(C)nc3c2O)n1 (stereo unspecified),n
Cc1onc(-c2c(Cl)cccc2Cl)c1CSC(=S)N(C)C,6.6
CCN(CC)C(=O)C1Sc2nnc(C)n2NC1c1ccc(C)cc1 (stereo unspecified),n
Cc1ccc2oc(=O)n(CCCOc3ccc(Br)cc3)c2c1,3.2
N#Cc1cc([N+](=O)[O-])ccc1Sc1nnc(NC(=O)c2ccc(Cl)c(Cl)c2)s1,n
COC(=O)c1ccc(N2C(=O)CSC2c2ccc(OC)cc2)cc1 (stereo unspecified),n
CNC(=S)Nc1cc(Cl)cc(Cl)c1,n
O=C(c1cccs1)c1cn(CC(=O)N2CCOCC2)c2ccccc12,n
COc1ccc(OCc2nnc3n2N=C(c2ccc(C)cc2)CS3)cc1,n
Cc1nn(C(=O)c2cccc(Cl)c2)c(C)c1Br,n
Cc1ccc2oc(-c3cc(Br)ccc3O)c(O)c(=O)c2c1,5.3
COc1ccc(/C=C(\C#N)c2ccc([N+](=O)[O-])cc2)cc1[N+](=O)[O-],3.48
c1csc(-c2noc(CSc3nc4ccccc4[nH]3)n2)c1,n
Cc1oc2cc(O)ccc2c(=O)c1Oc1ccc(Cl)cc1,n
COc1ccc(C(=O)CSc2nc3ccc(Cl)cc3[nH]2)cc1OC,n
C=CCOC(=O)c1sc(N2C(=O)c3oc4ccc(C)cc4c(=O)c3C2c2ccccc2F)nc1C (stereo unspecified),n
CC(C)(C)C(=O)Oc1ccc2c(=O)c(Oc3ccccc3Br)coc2c1,n
CC1(C)Cc2nc3sc4c(NCc5ccccc5)ncnc4c3cc2CO1,n
SMILES,Dicer inh
CCOC(=O)C1(C)Oc2cc(Cl)ccc2NC1=O (stereo unspecified),n
COc1ccc(Cc2nnc(Nc3ccc(C)cc3)o2)cc1OC,n
CCCOc1ccc(C2c3c(oc4ccc(F)cc4c3=O)C(=O)N2CCCN(C)C)cc1 (stereo unspecified),n
Cc1c(S(=O)(=O)c2ccc(Cl)cc2)csc1C(=O)N(c1ccccc1)S(C)=O (stereo unspecified),n
Cc1[nH]c2ccccc2c1C1(O)C(=O)N(Cc2ccc(Cl)cc2)c2ccccc21 (stereo unspecified),n
N#C/C(=C\c1ccccc1Cl)S(=O)(=O)c1ccccn1,n
CC1CC(C)CN(c2nc3nonc3nc2N2CC(C)CC(C)C2)C1 (stereo unspecified),n
CC(C)(C)OC(=O)NC(Cc1ccccc1)C(=O)NCc1ccccc1 (stereo unspecified),4.6
CSc1noc(-c2ccc(Cl)cc2)c1C(=O)NC(=O)Nc1ccccc1Cl,n
O=C(Oc1ccc2cc(Br)ccc2c1)c1ccco1,5.8
CC1=NN(c2ccccc2)C(=O)C1C(=O)c1ccccc1Br (stereo unspecified),n
COc1ccc(-c2csc(Nc3ccccc3)[n+]2C)cc1,n
COc1ccc(/C(C#N)=C/c2cn[nH]c2)cc1,n
CCCCOc1ccccc1C1C(C(=O)OCC)=C(C)NC2=C1C(=O)CC(C)(C)C2 (stereo unspecified),n
COc1ccc(CC2(O)CCC3(CC2)OCCO3)cc1,n
COC(=O)c1sc(SC)c(C#N)c1-c1ccc(C)cc1,n
CC(C)(C)OC(=O)N/N=C\c1cccc2ccccc12,n
NNC(=O)CN1C(=O)CSc2ccc(C(F)(F)F)cc21,6.2
CC1(C)CC(=O)C2=C(C1)Nc1ccccc1NC2c1ccc(O)c(O)c1 (stereo unspecified),n
N#C/C(=C\Nc1ccc(F)cc1)S(=O)(=O)c1nc2ccccc2s1,n
COC(=O)C1C2CCC(C2)C1C(=O)OCC(=O)c1ccc(Br)cc1 (stereo unspecified),n
COC(=O)c1sc(SC)c2c1CC(C)(C)C/C2=N/O,n
CSc1ccc(C2Nc3ccccc3NC3=C2C(=O)CC(c2ccccc2)C3)cc1 (stereo unspecified),n
O=C(c1sc2ccccc2c1Cl)N1CCOCC1,n
COc1ccccc1NC(=S)N1CC(C)(C)C1=O,n
SMILES,Dicer inh
COc1cc(C2c3c(oc4ccccc4c3=O)C(=O)N2c2ccccn2)ccc1OCCC(C)C (stereo unspecified),3.45
O=C(Oc1cc2sc(=O)oc2c2ccccc12)c1ccccc1I,n
CC(C)S(=O)(=O)c1cscc1NS(=O)(=O)c1ccc(Cl)cc1,n
O=C1c2ccccc2S(=O)(=O)N1c1ccc(F)cc1,n
Cc1nn(-c2ccccc2)c2nc(-c3ccncc3)cc(C(F)(F)F)c12,n
Cc1nc2ccccc2c(C(=O)O)c1C(=O)O,n
